These results are taken from the supplement of paper PMC11417369.

Over roughly 25,000 sequences, “ln(normalized median fluorescence intensity)” has its median near 9.7; the highest 2% begin near 11. This is one part of a sample in which the highest values are shown more often than they occur.

The test concerns PfAP2-HC AP2 domain (GST-tagged). Kind of test: gcPBM binding intensity (ln(normalized median fluorescence intensity)); higher = stronger DNA binding. The gist of the method:
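Binding intensity values are the highest Masliner-normalised natural-log median intensity among replicate spots of either probe orientation. The binding step lasted 1 h in 1× PBS with 1% milk, 0.2 mg/ml BSA, 0.5% salmon testes DNA and 0.03% Triton X-100, using GST-tagged P. falciparum DNA-binding domains expressed in E. coli on an Agilent 4 × 180k array of primer-extended double-stranded 36-bp intergenic genomic probes plus negative controls. Alexa488 anti-GST antibody and a 488 nm scan detected bound protein.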
“AAAAAAAAAAAAAATACACACAAACACAAATTAAAT [CACACA_site5982]”: the “gcPBM binding intensity (ln)” value came out at 10.8. Next, “AAATTACAAATACAAACACACAAATGTTTTTCATTC [CACACA_site3552]”: 9.77; “AAAAAAAACGAACACACACACATACAAAATCTATAT [CACACA_site6795]”: 11.1. The result for “TACACCCATGGACACACACACACGCATAAAAAAAAA [CACACA_site4933]” reads 10.7; that for “TTTAAATAAAAATGGAGTACTCTAAAAAAAAAAAAA [XGTACX_site1233]”, 9.37; that for “CAAAAAATGAAACACACACACACACCCATAAATAAA [CACACA_site1231]”, 10.8. Next, “TCCAAATGTTTGCGTTGTACTCTTTTTTTAAAACTA [XGTACX_site5148]”: 9.73. Take “ATGCATATATTTATGTGTACATATATTTGTAGGGGG [XGTACX_site6063]”: the “gcPBM binding intensity (ln)” value stood at 11.2.

For the sequence “GAATTTCAACAAAGTAGTACATTTTATAGTAATTGG [XGTACX_site2319]”, the “gcPBM binding intensity (ln)” value is 9.48. The result for TATAAATTAAAATCAGTGCATATTTTGAAAAACCTC reads 9.66; that for “AAAACACGCGGACACACACACACACGCCCACATATA [CACACA_site7105]”, 10.6; that for “ATTCAATAAACGTATTGTACAAAAGAACGATATATT [XGTACX_site2533]”, 9.78. As for “TTATGTTGTAAATACACACATACATATACATACACA [CACACA_site733]”, the “gcPBM binding intensity (ln)” value was 9.91. Turning to “ATAGAAATATATATATGTACATATAGATAAATCTAT [XGTACX_site7833]”, the “gcPBM binding intensity (ln)” value came out at 9.75. The result for “TATATATATATATATACACACATACAGATATATATT [CACACA_site4629]” reads 9.88; that for “AGACAGCGCACAAACACACAAACACCCACCCACATA [CACACA_site451]”, 11.3. For “ATTATGCACGGACACACACACACACCCCTAAAAAAT [CACACA_site5426]”, the “gcPBM binding intensity (ln)” value worked out at 11.4. Consider “ATATTTATTTATAATTGTACTAATAATATATTTTAA [XGTACX_site587]”, for which the “gcPBM binding intensity (ln)” value came to 9.51. As for “TGACATAAATTTAATACACACACAAAGAAAAAAAAA [CACACA_site9354]”, the “gcPBM binding intensity (ln)” value amounted to 10.2. Next, “CATCATATAAATTCAAGTACAAGAAAAAGTAATATA [XGTACX_site2383]”: 9.64; “CCATAAAAAGGATACACACACACACCGACATATATA [CACACA_site4653]”: 10.9; “TTTGTGTGTGCGTGTGCATGTTGTTTTTTTCTATAA [TGCATGCA_site17]”: 11.7. Consider “AAGTTTTATATTTATTAAATTTTTTTTTTTCCTTTT [XGTACX_negctrl_site184]”, for which the “gcPBM binding intensity (ln)” value was found to be 9.2.

Regarding “AACATATAAAAATATGCACACACAGGAATACAAACA [CACACA_site8127]”, the “gcPBM binding intensity (ln)” value was determined as 11.2.

Take “TTATGTAAAAAAAAAAAAAAAAAAAAAAAAAAAAAA [CACACA_negctrl_site984]”: the “gcPBM binding intensity (ln)” value stood at 9.05. The result for “AACGTCTTTTTTTTTTTTTTTCTTTTTTTTTTTATT [CACACA_negctrl_site303]” reads 9.86; that for “AATAGTAAAAGATATACACACACCAAAAAATATAAT [CACACA_site5293]”, 10.3; that for “TATATAAATAGACACACACACATATAAATATAAATA [CACACA_site6503]”, 10.4. With “ATTCTATATATATAAACACACAAATATTTTTATATA [CACACA_site1677]”, the “gcPBM binding intensity (ln)” value was determined as 9.65. Turning to “TGTCATGATACATACACACACATACCCATACCCATA [CACACA_site5211]”, the “gcPBM binding intensity (ln)” value stood at 10.6. The result for “AAAGCACGCAAGAATACACACAAATATTATAAAAAA [CACACA_site6206]” reads 10.1; that for “AAAAAAAAAAAACATACACACAAATATATACATACA [CACACA_site4011]”, 10.2.

On to “TATATAACATAATATACACACATTATGTGCGTAATT [CACACA_site4073]”, for which the “gcPBM binding intensity (ln)” value came out at 9.75. Turning to “ATAATATATATTAATACACACACACCGATATATATA [CACACA_site9261]”, the “gcPBM binding intensity (ln)” value stood at 10.4. The result for “TAAAGAATATTATAAACACACACTTTATAAAGAATT [CACACA_site114]” reads 9.91; that for “CAAAAGGATAGGCACACACACACACCGATATATATA [CACACA_site8685]”, 10.7; that for “TATATACACAAACACACACACACATACACCCACATA [CACACA_site8504]”, 10.8.

On to “ATACATCAAGGACACACACACACACGCACACGCACA [CACACA_site6310]”, for which the “gcPBM binding intensity (ln)” value was found to be 10.7. The result for “ACAATATGCAAAAAGTGTACACATTCATTTATATAA [XGTACX_site1061]” reads 10.1; that for “AATACATACAGACACACACACACATATATATATATA [CACACA_site3558]”, 11.5; that for “GGAATAACCAGACACACACACACATATATATATATA [CACACA_site3541]”, 10.9. The result for “AAAAAAAAAAAAAACACACACACAAAATAAACAAAC [CACACA_site2720]” reads 10.8; that for “AAAATATATATTAACACACACACAAAAAAAAAAAAA [CACACA_site1325]”, 11.2; that for “AGGTTATATATGAACAAAAATAAAATATTCATAGGC [TGCATGCA_negctrl_site46]”, 9.77. Next, “TTATTTTTATTATTTTGTATATATATTTATAGAAAA [XGTACX_negctrl_site465]”: 9.28.
